Among all 1,900 compounds or so, about 240 (13%) were called active.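 The calls were made as follows: active = mean inhibition at least 40% at 20 µM, or signal 3 deviations below plate average, so some actives read negative; inactive = the rest.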 Not all results are given here.
Target: Prothrombin (Bos taurus) (UniProt P00735)
Experiment: bovine thrombin protease inhibition, confirmation, counter-screen for Rpn11 inhibitor project, biochemical, fluorescence polarization, single concentration (AID 602333);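 also: plate controls were thrombin with DMSO for no effect and buffer wells lacking thrombin for full effect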
Conditions: bovine thrombin cleavage of Ub4-pepOG, at 20 µM, stronger effect = higher value

Sequence of Prothrombin (Bos taurus) (P00735 whole entry, looked up): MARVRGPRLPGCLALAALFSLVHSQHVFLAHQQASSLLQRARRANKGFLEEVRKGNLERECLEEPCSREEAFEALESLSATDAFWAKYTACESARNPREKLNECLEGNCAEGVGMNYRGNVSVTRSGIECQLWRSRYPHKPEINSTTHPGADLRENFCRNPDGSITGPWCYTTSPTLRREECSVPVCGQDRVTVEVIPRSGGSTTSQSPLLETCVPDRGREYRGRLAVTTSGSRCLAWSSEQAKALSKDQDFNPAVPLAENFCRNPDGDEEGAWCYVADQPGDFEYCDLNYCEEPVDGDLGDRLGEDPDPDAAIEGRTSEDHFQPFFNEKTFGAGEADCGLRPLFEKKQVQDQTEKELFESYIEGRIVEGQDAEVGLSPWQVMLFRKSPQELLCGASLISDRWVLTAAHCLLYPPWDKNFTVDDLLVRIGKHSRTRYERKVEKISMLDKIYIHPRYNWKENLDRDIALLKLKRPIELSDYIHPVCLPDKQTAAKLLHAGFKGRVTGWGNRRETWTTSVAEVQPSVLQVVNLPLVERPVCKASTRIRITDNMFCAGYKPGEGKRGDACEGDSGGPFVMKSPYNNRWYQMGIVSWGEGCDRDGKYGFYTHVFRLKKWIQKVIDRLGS

SMILES | inhibition
CCOc1ccc(-n2c(O)c(/C=N/Nc3nnc(C)c(=O)[nH]3)c3ccccc3c2=O)cc1 | -1.67% (inactive)
C/C(=N/Nc1nc(-c2ccccc2)c(CC(=O)O)s1)c1ccccc1 | 11.8% (inactive)
COc1cccc(NC(=O)C(C)Oc2ccccc2)c1 (stereo not given) | -2.75% (inactive)
Cc1nc2ccccc2nc(=O)c1NNc1ccc([N+](=O)[O-])cc1 | 28.5% (inactive)
Cc1nc2ccccc2n1C(=O)N1CCOCC1 | -8.33% (inactive)
Cc1nc2ccc(C(=O)N3CCSCC3)cc2s1 | -9.73% (inactive)
COc1cccc(-c2nn(-c3ccccc3)cc2/C=C(\C#N)C(=O)NCCCn2ccnc2)c1 | 3.86% (inactive)
CC1CCN(c2ccc3c(c2)S(=O)(=O)c2cc(C(=O)O)ccc2C3=O)CC1 | 18.1% (inactive)
Cc1ccc(NC(=O)c2c(NC(=O)CCC(=O)O)sc3c2CCCCC3)cc1 | -10.8% (inactive)
CCCS(=O)(=O)N1CCCC(C(=O)NCc2ccco2)C1 (stereo not given) | -12.9% (inactive)
CC(C)Cn1c(CCC(=O)O)ccc1-c1cccs1 | -22.2% (inactive)
CCN(CC)C(=O)CSc1nc2ccccc2n1CC(=O)N1CCN(c2ccccc2OC)CC1 | -2.4% (inactive)
CCNCc1cc2cc(C)ccc2[nH]c1=O | 7.4% (inactive)
Cc1sc2nc(COC(=O)C(NC(=O)c3ccc(Cl)cc3Cl)C(C)C)[nH]c(=O)c2c1C (stereo not given) | 13.5% (inactive)
O=C(CSc1cccc2cccnc12)N/N=C/c1cccnc1 | -13.1% (inactive)
CCCCCCSc1ccc([C@@H]2[C@H]3C(=O)N(CC)C(=O)[C@H]3[C@]3(C(=O)OC)CCCCN23)cc1 | 60.5% (active)
CN(C)CCOC1c2ccccc2-c2ccccc21 | -14% (inactive)
CC(C)(C)NC(=O)CSC(=Nc1ccccc1F)NC#N | 4.77% (inactive)
CCOc1cc(/C=C2\SC(N3CCCCC3)=NC2=O)ccc1O | 21% (inactive)
O=C(OCc1cc2ccccc2[nH]c1=O)c1cccnc1 | -12.2% (inactive)
CCC(C)Cn1c(O)cc2nn(-c3nc4ccccc4s3)c(=O)c-2c1C (stereo not given) | 3.33% (inactive)
O=C1NC(=O)C2C1C(c1ccc([N+](=O)[O-])cc1)=NN2Cc1ccccc1 (stereo not given) | 15.8% (inactive)
CC(C)CC1C(=O)N(Cc2cn(Cc3ccco3)nn2)CCS(=O)(=O)N1Cc1ccc(-c2ccc(Cl)c(Cl)c2)cc1 (stereo not given) | -6.74% (inactive)
O=C(CSc1nc2ccccc2c(=O)[nH]1)Nc1nc(-c2ccc(Br)cc2)cs1 | -3.66% (inactive)
C=CC1=C(C(=O)O)N2C(=O)[C@@H](NC(=O)/C(=N/OCC(=O)O)c3csc(N)n3)[C@H]2SC1 | -49.6% (inactive)
O=C(O)c1ccc(NN=CC2=C(N3CCOCC3)/C(=C/c3ccccc3)CC2)cc1 | 46.5% (active)
Cc1ccc(Nc2ccccc2N)cc1 | 15.5% (inactive)

SMILES | inhibition
N#Cc1c(-c2cccs2)nc(SCC(=O)c2ccc(Br)cc2)[nH]c1=O | 15.6% (inactive)
Cc1cc(OCC(=O)Nc2nccs2)c2c(C)c(C)c(=O)oc2c1 | -9.45% (inactive)
COc1ccc(CC(=O)Nc2ccc(-c3nnc(-c4ccc(C)cc4)o3)cc2)cc1 | -14.6% (inactive)
COc1cccc(/C=C(/CC(=O)Nc2ccc(N3CCOCC3)cc2)c2nc3ccccc3s2)c1 | 7.25% (inactive)
COc1ccc(CNC(=O)c2nnn(CC(=O)Nc3cc(C)cc(C)c3)c2N)cc1 | -6.95% (inactive)
Cc1ccc(-c2nnc(-c3ccc(NC(=O)c4cccs4)cc3)o2)cc1 | -6.56% (inactive)
Cc1ccc2cc(C#N)c(NCCNC(=S)NCCCN3CCOCC3)nc2c1 | -7.45% (inactive)
C=CC[n+]1c(-c2ccc(C)cc2)csc1NNC(=O)Nc1ccccc1 | 4.61% (inactive)
NC(N)=N/N=C/c1ccc(OCc2ccc(Cl)cc2Cl)cc1 | -36.6% (inactive)
COC(=O)c1ccc(OCC(=O)NC(C)(C)C)cc1 | -4.55% (inactive)
CN(C)c1ccc(-n2cccc2/C=C2/SC(=Nc3ccc(F)cc3)NC2=O)cc1 | -29.3% (inactive)
COc1ccc(-n2c(SCC(=O)Nc3sc4c(c3C#N)CCCC4)nnc2-c2ccc(O)cc2)cc1 | -8.59% (inactive)
Cc1ccc(N=Cc2c(O)cc(C)oc2=O)c(C)c1 | 8.99% (inactive)
Cc1cc(/C=N/Nc2ccc([N+](=O)[O-])cn2)c(C)n1-c1cccc(C(=O)O)c1 | -0.18% (inactive)
C=CCn1c(SCC(=O)NCc2ccccc2)nnc1-c1cc(Br)ccc1O | -3.07% (inactive)
O=C(COc1cccc(F)c1)Oc1ccc(C(=O)c2ccccc2)cc1 | -6.51% (inactive)
Cc1c(N=Nc2ccc(N(C)C)cc2)c(=O)n(-c2ccccc2)n1C | 37.7% (inactive)
CCc1ccc(NC(=O)CS(=O)CC(=O)NCCCc2ccccc2)cc1 (stereo not given) | 5.42% (inactive)
O=C(Nc1ccc(-c2nnc(-c3ccccc3)o2)cc1)c1ccc(Br)o1 | -5.94% (inactive)
CCCOc1ccc(Cn2c(O)cc(=O)[nH]c2=O)cc1 | 7.31% (inactive)
CCCCCCCCCCOC(=O)Cn1c(COc2cccc(OC)c2)[n+](C)c2ccccc21 | -11.8% (inactive)
Cc1c(NC(=O)CSc2cccc3cccnc23)c(=O)n(-c2ccccc2)n1C | -11.3% (inactive)
COc1ccc(NC(=O)Cn2c(-c3ccc(OC)cc3)cn(-c3ccc(C)cc3)c2=O)cc1 | 29.3% (inactive)
COc1ccc2[nH]c(=O)c(-c3noc(-c4ccc(F)cc4)n3)cc2c1 | 2.93% (inactive)
Oc1ccc(/C=N/Nc2nc(-c3ccccc3F)nc3ccccc23)c(O)c1 | 5.18% (inactive)
CC(=O)c1sc(N/N=C/c2ccc(C(C)C)cc2)nc1C | -6.77% (inactive)
CC(=O)Nc1ccccc1Sc1ccc2c3c(cccc13)C(=O)N(c1ccc(C)cc1)C2=O | 4.95% (inactive)

SMILES | inhibition
CCN1CCN(c2cc3nc(C)n(Cc4ccccc4)c(=O)c3cc2NC(=O)c2ccccc2F)CC1 | -5.14% (inactive)
Cc1ccc(Nc2nc(Cl)c(C=O)s2)cc1 | 47% (active)
CCOC(=O)N1CCC(NC(=O)C(NS(=O)(=O)c2ccc3c(c2)CCN3C(=O)CC)C(C)C)CC1 (stereo not given) | 1.81% (inactive)
CCOc1ccc(-n2c(O)c(/C=N/c3ccnn3Cc3ccncc3)c3ccccc3c2=O)cc1 | 82.5% (active)
CCc1ccc(-c2cc(C(=O)NCc3ccco3)c3ccccc3n2)s1 | 33.8% (inactive)
COC1=C/C(=C/c2c(N)n3nc(CC(=O)N4CCOCC4)sc3nc2=O)C=CC1=O | 36% (inactive)
Oc1c(CN2CCCC2)cc(COCc2ccccc2)c2cccnc12 | -28.1% (inactive)
Cc1ccc(NC(=O)CN2CCc3ccccc3C2)cc1 | -14.3% (inactive)
Cc1cc(/C=C2/SC(=O)N(CC(=O)N3CCCC3)C2=O)ccc1N1CCOCC1 | 23.9% (inactive)
O=C(CCS(=O)(=O)c1cccc2nonc12)NCCc1ccccc1Cl | -6.4% (inactive)
CN=c1scc(-c2cc(OC)ccc2OC)n1/N=C/c1c(C)[nH]c2ccccc12 | 30% (inactive)
CCOc1cc(/C=C2\SC(N3CCCC(C)C3)=NC2=O)ccc1O (stereo not given) | 10% (inactive)
Cc1cccc(OCc2nnc(SCc3nc4cc(C(F)(F)F)ccc4c(=O)[nH]3)o2)c1 | 42.8% (active)
CSC1=N/C(=C\C=C\c2cccs2)C(=O)S1 | 3.5% (inactive)
COc1cc(/C=C2/SC(=S)N(Cc3ccccc3)C2=O)cc(OC)c1O | 30.8% (inactive)
C=CCn1c(=S)[nH]c2scc(-c3ccco3)c2c1=O | -8.62% (inactive)
CCN1CCCC1CNC(=O)c1cc2c(=O)n(C)c3ccccc3c2n1C (stereo not given) | -4.94% (inactive)
Cc1oc2c(C)c3oc(=O)c(CC(=O)N[C@@H](CC(C)C)C(=O)N[C@@H](Cc4ccccc4)C(=O)O)c(C)c3cc2c1C | 29.3% (inactive)
CC(=O)/C(=N\Nc1ccc(Cl)cc1Cl)Sc1cccc2cccnc12 | 1.24% (inactive)
N#Cc1ccc(C(=O)Nc2cccc3cccnc23)c(F)c1 | -28.1% (inactive)
CCC/C=C(\CCC)C(NC(=O)Cc1ccccc1)c1ccc(C(=O)OC)cc1 (stereo not given) | -11.1% (inactive)
CC(C)Oc1ccc(/C=C(\NC(=O)/C=C/c2ccco2)C(=O)NCCc2nc3ccccc3[nH]2)cc1 | 21% (inactive)
Nc1nonc1-n1nnc(C(=O)N/N=C/c2cc(Br)ccc2O)c1CSC1=NCCS1 | 2.28% (inactive)
COc1ccc(Cl)cc1NC(=O)CCS(=O)(=O)c1ccc(Br)cc1 | -12.6% (inactive)
CS(=O)(=O)c1ccc2c(c1)SC1=NC(=O)/C(=C/c3ccco3)C(=N)N12 | 26% (inactive)
CCOc1ccc(NC(=O)c2ccc(NC(=O)COC(=O)c3ccc(NC(=O)CC#N)cc3)cc2)cc1 | -22.9% (inactive)
